Compound activity: PubChem BioAssay, National Center for Advancing Translational Sciences (NCATS)
This is a sample that favours compounds with a hit; in the whole collection about 2.4% have one here.
L3MBTL1 inh-1 – qHTS Assay for the Inhibitors of L3MBTL1. AlphaScreen L3MBTL1–H3K9me1 peptide binding. Potency, µM (doses to about 57.1 µM), without a hit: at the highest dose activity, negative = inhibition, actives largely listed as inhibitors. actives 0.66% (n = 230,000); note: % is set by controls: 0 for no effect and ±100 for the full control effect; nearly all actives have a fitted effect of over 60% in size
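Read-out is AlphaScreen signal from streptavidin donor and nickel chelate acceptor beads (10 ug/mL final each) bridging L3MBTL1 (50 nM) and biotinylated K9-monomethylated H3(1-15) peptide (75 nM), after 30 min compound exposure at room temperature.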
Pol eta inh-1 – qHTS for Inhibitors of Polymerase Eta; recombinant Pol eta, fluorescent DNA replication assay; Potency, µM (highest dose often 114 µM), for the others: at the top dose activity change, negative = inhibition, hits mostly inhibitors; actives 1.2% (n = 390,000); note: % is set by controls: 0 for no effect and ±100 for the full control effect
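Pol eta (10 nM) was preincubated with compounds for 15 min at room temperature, after which fluorescent replication substrate (50 nM final) was added to start the reaction. Fluorescence was read kinetically at 0 and 10 min.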
Pol iota inh – qHTS for Inhibitors of Polymerase Iota; AID 588590, 2011; DNA polymerase iota (Homo sapiens), Q9UNA4; Potency, µM (doses to about 115 µM), inactives show at the top dose activity, negative = inhibition, actives largely listed as inhibitors; Pol iota fluorescent replication assay, 10 min; actives 1% (n = 390,000)
Target sequence (Q9UNA4 whole entry, looked up): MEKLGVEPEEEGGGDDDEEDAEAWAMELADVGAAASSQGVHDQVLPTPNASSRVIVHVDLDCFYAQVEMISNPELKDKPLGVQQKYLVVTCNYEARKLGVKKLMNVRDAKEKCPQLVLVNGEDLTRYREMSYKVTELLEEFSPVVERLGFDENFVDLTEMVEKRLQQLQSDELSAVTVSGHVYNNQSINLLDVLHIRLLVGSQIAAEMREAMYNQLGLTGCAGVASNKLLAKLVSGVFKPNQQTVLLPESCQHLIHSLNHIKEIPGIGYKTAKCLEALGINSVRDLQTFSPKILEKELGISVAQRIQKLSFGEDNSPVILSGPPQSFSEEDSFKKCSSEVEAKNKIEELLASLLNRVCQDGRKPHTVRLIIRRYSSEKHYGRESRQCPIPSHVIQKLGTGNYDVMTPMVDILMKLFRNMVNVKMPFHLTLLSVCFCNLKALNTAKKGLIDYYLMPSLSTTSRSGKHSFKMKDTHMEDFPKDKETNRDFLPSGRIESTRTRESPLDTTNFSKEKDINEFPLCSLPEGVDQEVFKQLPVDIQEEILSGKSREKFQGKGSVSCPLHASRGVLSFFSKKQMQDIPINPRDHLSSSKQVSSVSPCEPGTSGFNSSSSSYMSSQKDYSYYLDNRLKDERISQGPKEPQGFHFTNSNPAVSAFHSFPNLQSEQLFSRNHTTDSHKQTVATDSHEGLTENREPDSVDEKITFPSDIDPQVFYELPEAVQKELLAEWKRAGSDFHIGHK
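Fluorescent replication assay read twice, at 0 min and 10 min after adding 50 nM (final) substrate. Enzyme (10 nM) and compounds were first incubated 15 min at room temperature; enzyme-free buffer wells were negative controls.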
Pol kappa inh-1 – qHTS for Inhibitors of Polymerase Kappa; DNA polymerase kappa (Homo sapiens), Q9UBT6; purified Pol kappa, fluorescent DNA synthesis assay, 10 min; Potency, µM (series often up to 107 µM), for inactives: top-dose activity, negative = inhibition, hits mostly inhibitors; actives 0.53% (n = 400,000); AID 588579, 2011; note: % is set by controls: 0 for no effect and ±100 for the full control effect
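Readout: fluorescence, taken kinetically at 0 and 10 min. Conditions: 10 nM Pol kappa, 15 min RT compound preincubation, 50 nM substrate final. Controls: enzyme-free buffer wells.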
POLB inh – qHTS Assay for Inhibitors of DNA Polymerase Beta. P06746. Pol beta primer extension/strand displacement, fluorescence kinetic. Potency, µM (titrated, usually from 114 µM), without a hit: at the highest dose activity change, negative = inhibition, most hits filed as inhibitors. actives 1.3% (n = 340,000). AID 485314, 2010; note: % is set by controls: 0 for no effect and ±100 for the full control effect
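10 nM enzyme + cpd, 15 min RT; start with substrate 50 nM final; read 0 min and after 10 min RT. Corrected, normalized data; 4-parameter Hill curve fit.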
L3MBTL1 inh-2 – qHTS Assay for the Inhibitors of L3MBTL1: Hit Validation | AID 540279, 2011 | shares compounds with L3MBTL1 inh-1 | L3MBTL1 methyl-lysine binding inhibition, biochemical qHTS | actives 91% (n = 500) | Potency, µM, usual class: inhibitors; note: nearly all actives have a fitted effect of over 70% in size
AlphaScreen ctr2 – qHTS Assay for the Inhibitors of L3MBTL1: Hit Validationin AlphaScreen Counterscreen; Potency, µM (highest dose often 57.1 µM), for inactives: top-dose activity change, negative = inhibition, usual class: inhibitors; AID 602224, 2012; 500 tested, under 10 active; AlphaScreen counterscreen, signal inhibition; shares compounds with L3MBTL1 inh-1; note: 0% is about no effect
PGK validate – qHTS for inhibitors of Phosphogylcerate Kinase: Hit Validation Screen | shares compounds with Pol kappa inh-1 | TbPGK coupled GAPDH assay, Kinase-Glo luminescence | Potency, µM (doses to about 57.5 µM), for inactives: at the highest dose activity change, negative = inhibition, hits mostly inhibitors | actives 79% (n = 500) | AID 686980, 2013; note: % is set by controls: 0 for no effect and ±100 for the full control effect; nearly all actives have a fitted effect of over 65% in size
POLI cherry-pick – qHTS for Inhibitors of Polymerase Iota: Confirmatory Assay for Cherry-picked Compounds. AID 720496, 2013. Pol iota primer extension, TAMRA/BHQ fluorescence. shares compounds with Pol kappa inh-1. Potency, µM, most hits filed as inhibitors. actives 77% (n = 1,500)
Pol kappa inh-2 – qHTS for Inhibitors of Polymerase Kappa: Confirmatory Assay for Cherry-picked Compounds. Potency, µM, usual class: inhibitors. purified Pol-kappa, fluorescent strand-displacement substrate. shares compounds with Pol eta inh-1. AID 720501, 2013. actives 76% (n = 920)
Pol eta inh-2 – qHTS for Inhibitors of Polymerase Eta: Confirmatory Assay for Cherry-picked Compounds. shares compounds with Pol eta inh-1. Pol eta primer extension, TAMRA/BHQ fluorescence, 10 min. Potency, µM, actives largely listed as inhibitors. actives 64% (n = 2,600). AID 720502, 2013
Starred values were filed as active, the others as inactive; ? = inconclusive; / = not tested or not shown; ! = a repeat was not active; [ ] = another dose, or the depositor's remark. Calls come from the whole dose curve; as a rule, active = well fitted curve in the direction sought with a large enough effect; inconclusive = small, poorly fitted or top-dose-only effect, or another doubt; inactive = no such curve, though single readings can be large; an effect the other way counts as inactive or inconclusive. Potency is the fitted concentration of half-maximal effect.

SMILES	L3MBTL1 inh-1	Pol eta inh-1	Pol iota inh	Pol kappa inh-1	POLB inh	L3MBTL1 inh-2	AlphaScreen ctr2	Pol eta inh-2	others
O=C(O)c1cccc(-c2ccc(/C=c3/sc4nc5ccccc5n4c3=O)o2)c1	3.55µM*	3.16µM*	?	22.4µM*	3.98µM*	2.67*	49.9%	5.36*	POLI cherry-pick=3.77*
O=C(COC(=O)c1cc2c(s1)CCC2)Nc1ccc(F)cc1	14.1µM*	17.8µM*	20µM*	31.6µM*	8.91µM*	5.32*	?	23.9*	POLI cherry-pick=23.8*
COc1ccc2nc(NC(=O)c3cc(=O)c4cc(C)c(C)cc4o3)sc2c1	/	-12.1%	30.5%	-14.6%	-10.9%	/	/	/
CCN(C(=O)NCc1noc2ccccc12)c1cc(C)ccc1C	/	-13.8%	-9.4%	-2.8%	64.4%	/	/	/
Cc1ccc(-c2csc3ncn(CC#N)c(=O)c23)cc1C	22.4µM*	20µM*	28.2µM*	79.4µM*	31.6µM*	21.2*	13.4%	53.6*	Pol kappa inh-2=59.7*
CCOC(=O)c1noc2ncn(CC(=O)Nc3ccc(OC)c(Cl)c3)c(=O)c12	/	1.9%	-29.1%	-8.8%[60.1 µM]	?	/	/	/
CC(/C=C\c1cccnc1)=C/C(=O)O	28.2µM*	20µM*!	-11.2%	-13.0%	28.2µM*!	26.7*	0.0%	47.8*
Cc1ccc(CC#N)c(-c2c(CC#N)ccc(C)c2C)c1C	/	-15.0%	/	/	/	/	/	/
S=C(NCc1ccco1)NCc1ccco1	/	?	?	?	/	/	/	?
O=C(O)c1ccc(-c2ccc(/C=C3\NC(=O)N(Cc4ccc(Cl)cc4)C3=O)o2)cc1Cl	5.62µM*	1.26µM*	1.41µM*	4.47µM*	4.47µM*	0.752*	2.7%	/	PGK validate=5.8µM*
C=CCn1c(SCC(=O)c2ccc(O)c(O)c2)nnc1-c1cccnc1	6.31µM*	3.98µM*	7.08µM*	28.2µM*	1.26µM*	2.99*	?	26.9*	PGK validate=3.66µM*;POLI cherry-pick=33.6*
COCCOC(=O)c1[nH]c2c(c1C)C(=O)CC(c1ccc(N(C)C)cc1)C2 (configuration not stated)	-20.9%	?	18.0%	-27.4%	0.5%	/	/	/
COc1cc(C=C(c2nc3ccccc3s2)c2nc3ccccc3s2)ccc1O	-19.1%	-21.3%	59.0%	-7.4%	1.6%	/	/	/
O=C1C2C3C=CC(CC3)C2C(=O)N1c1nccs1 (configuration not stated)	25.1µM*	?	15.8µM*	17.8µM*	22.4µM*	26.7*	6.3%	/	POLI cherry-pick=75.2*
COc1ccc2c(C)c(CCC(=O)NCc3ccccc3Cl)c(=O)oc2c1C	/	-2.3%	17.7%	3.4%	32.9%	/	/	/
Cc1cc(NC(=O)Cc2cccs2)no1	28.2µM*	22.4µM*	7.94µM*	22.4µM*	8.91µM*	3.36*	-20.1%	19*	POLI cherry-pick=15*
Nc1c(C(=O)O)ccc2c1C(=O)c1ccccc1C2=O	-21.0%	-29.1%	?	-12.5%	?	/	/	/
CCNc1nc(NCC)n2c(SCC(=O)Nc3ccc(F)cc3)nnc2n1	28.2µM*	14.1µM*	20µM*	?	/	?	18.3%	67.5*	Pol kappa inh-2=59.7*
Cc1ccc(S(=O)(=O)NN2C(=O)/C(=C/c3cccn3C)SC2=S)cc1	-9.8%	/	/	/	?	/	/	/
Nc1c(C(=O)O)cnc2c(-c3ccc(Cl)cc3)cnn12	-6.0%	-15.8%	37.3%	-5.5%	2.6%	/	/	/	PGK validate=?
O=C(OCC12CC3CC(CC(C3)C1)C2)c1ccc(NCc2cc(O)ccc2O)cc1	/	?	9.9%	-16.8%	/	/	/	/
CC1=C(C(=O)Nc2cc(C(=O)NCc3ccccc3)ccc2C)SCCO1	/	-6.7%	/	/	/	/	/	/
Cc1cc(C(=O)O)ccc1N/C=C1\CCCC(C)C1=O (configuration not stated)	/	3.1%	2.2%	-20.9%	2.9%	/	/	/
CC(=O)Nc1ccc2nc3c(=O)n(C)c(=O)n(C)c3nc2c1	25.1µM*	35.5µM*	10µM*	?	?	23.8*	4.7%	84.9*
Cc1ccc2nc(-c3ccc(O)c(O)c3)cn2c1	31.6µM*	22.4µM*	50.1µM*	?	3.98µM*	5.32*	-0.7%	?
COc1ccc(-c2nnc(Nc3nc4c(OC)cccc4s3)o2)c(OC)c1	4.8%[11.4 µM]	?	?	-16.3%	-21.5%	/	/	/
O=C(O)c1cccc(-n2cccc2/C=C2/NC(=O)N(Cc3ccccc3F)C2=O)c1	31.6µM*	20µM*	31.6µM*	?	10µM*	5.97*	9.2%	?
O=C1NC(=Nc2ccc(Cl)cc2)/C(=C/c2ccco2)S1	25.1µM*	56.2µM*	28.2µM*	?	8.91µM*	8.44*	4.6%	/	POLI cherry-pick=?
